# Compound activity: PubChem, Broad Institute
# PD-1 reverse act – reversal of PD-1 mediated T-cell inhibition; 29,000 tested, under 10 active; activation, % (test concentration not listed); AID 2316; primary human CD4 T cells, PD-L1 beads, CellTiter-Glo 96 h; call rule not given here
# MITF inh – MITF inhibition. TRPM1 promoter luciferase, luminescence, 24 h. inhibition, % (test concentration not listed). 37,000 tested, 0.28% active. AID 2240; in the data active = inhibition above about 85%; inconclusive = no clear call, values can overlap the other calls; inactive = below about 68%;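 note: human melanocyte line stably carrying TRPM1 promoter luciferase reporter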
# Hedgehog inh – blocks Sonic Hedgehog signaling; AID 2313; inhibition, % (concentration not given with the values); Shh-LIGHT2 Gli-luciferase reporter, 30 h; 22,000 tested, 2.1% active;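 active = mean inhibition across valid replicates above about 65%, limit read from the data; inconclusive = mean under the limit, yet half or more replicates past it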;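 note: pathway switched on by Shh-conditioned medium diluted 1 in 25 in low serum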
# NOMO-1 viab – STK33 inhibitor candidate reducing NOMO-1 cell viability. NOMO-1 AML viability, CellTiter-Glo luminescence, 72 h. inhibition, % (test concentration not listed). 37,000 tested, 7.5% active. AID 2330; in the data active = inhibition above about 80%; inconclusive = no clear call, values can overlap the other calls
# Hits are given with their value; 0 = inactive; ? = inconclusive; - = not tested or not shown; ! = not confirmed by another sample. Sampled rows, rich in hits. Any-hit rate of the full collection: about 8.1%.
SMILES,PD-1 reverse act,MITF inh,Hedgehog inh,NOMO-1 viab
CCC(C)[C@H]1O[C@]2(C=C[C@@H]1C)C[C@@H]1C[C@@H](C/C=C(\C)[C@@H](OC3C[C@H](OC)C(O[C@H]4C[C@H](OC)[C@@H](O)[C@H](C)O4)[C@H](C)O3)[C@@H](C)/C=C/C=C3\CO[C@@H]4[C@H](O)C(C)=C[C@@H](C(=O)O1)[C@]34O)O2 (some centres undefined),-,100,0,104
COC(=O)[C@@]12C(=O)C(C)C(=O)[C@]1(C)C(C)=C[C@H]1[C@]3(C)CC[C@H](OC(C)=O)C(C)(C)[C@H]3CC[C@@]12C (some centres undefined),0,0,0,0
CC(C)(O)c1cc(O)c2c(c1)CCC1C(C)(C(=O)O)CCCC21C (centres undefined),0,0,0,0
OC[C@H]1O[C@@H](Oc2c[nH]c3ccc(Br)c(Cl)c23)[C@H](O)[C@@H](O)[C@H]1O,0,0,0,0
C[C@H]1OC(O[C@H]2[C@@H](O)CC(O[C@H]3[C@@H](O)C[C@H](O[C@H]4CC[C@]5(C)C6CC[C@]7(C)[C@@H](C8=CC(=O)OC8)[C@@H](O)C[C@]7(O)[C@@H]6CC[C@@H]5C4)O[C@@H]3C)O[C@@H]2C)C[C@H](O)C1O (some centres undefined),-,0,0,107
O=C1CCCC2C3CC(CN12)[C@@H]1CCCCN1C3 (some centres undefined),-,0,0,0
CC(C)c1cc2c(cc1O)[C@@]1(C)C[C@@H](O)CC(C)(CO)C1CC2 (some centres undefined),0,0,0,0
O=c1c2ccccc2[nH]c(=S)n1-c1ccc(Cl)c(Cl)c1,0,0,0,0
CO[C@H]1C[C@H](OC2CCC3(C)C4CCC5(C)C(C6=CC(=O)OC6)CC(OC(C)=O)C5(O)C4CC[C@H]3C2)O[C@@H](C)[C@@H]1O (some centres undefined),0,0,0,109
CCc1nc2ccccc2c(=O)n1-c1ccc(OC)cc1,0,0,0,0
COc1cccc(CNCCc2c[nH]c3ccccc23)c1O,-,0,-,0
COC(=O)c1ccc(OP2(=O)COc3ccccc3OC2)cc1,0,0,0,0
Fc1ccc(C(OCCN2CCN(CCCc3ccccc3)CC2)c2ccc(F)cc2)cc1,-,0,67!,103
C[C@H]1O[C@@H](O[C@H]2[C@@H](O)C[C@H](O[C@H]3[C@@H](O)C[C@H](O[C@H]4CC[C@@]5(C)[C@H](CC[C@@H]6[C@@H]5CC[C@]5(C)[C@@H](C7=CC(=O)OC7)CC[C@]65O)C4)O[C@@H]3C)O[C@@H]2C)C[C@H](O)[C@@H]1O,0,0,0,124
Nc1ccc(CCN2CCN(c3cccc(C(F)(F)F)c3)CC2)cc1,-,0,0,0
COC(=O)[C@@]1(O)C[C@@H]2O[C@@]1(C)n1c3ccccc3c3c4c(c5c6ccccc6n2c5c31)C(=O)NC4,0,0,0,124
COc1ccc2c(c1)/C(=C/c1cnc[nH]1)C(=O)N2,0,0,0,98
N#CC(C#N)=NNc1ccc(OC(F)(F)F)cc1,0,0,82,141
CCNC(=O)[C@H]1O[C@@H](n2cnc3c(N)ncnc32)C(O)[C@H]1O (some centres undefined),0,0,0,0
COc1ccc([C@H]2Oc3c(I)c(OC)cc(OC)c3C[C@@H]2O)cc1OC,-,0,0,0
CC(C)c1cc2c(cc1O)[C@@]1(C)CCCC(C)(C)[C@@H]1CC2O (some centres undefined),0,0,0,94
c1ccc(CCCN2CCN(CCOC(c3ccccc3)c3ccccc3)CC2)cc1,-,0,86,104
C/C1=C/C(=O)O[C@@H]2C[C@@H](CC[C@H](C)/C=C\CC1)O[C@@](O)([C@@H]1CSC(=O)N1)C2,-,0,102,114
CO[C@H]1[C@H](O)[C@H](O[C@H]2CC[C@]3(C)C4CC[C@]5(C)[C@H](C6=CC(=O)OC6)CC[C@]5(O)C4CC[C@@H]3C2)O[C@@H](C)[C@@H]1O[C@@H]1O[C@H](CO[C@@H]2O[C@H](CO)[C@@H](O)[C@H](O)[C@H]2O)[C@@H](O)[C@H](O)[C@H]1O (some centres undefined),0,0,0,119
COc1cc2c(cc1OC)-c1c(oc3c4c(ccc3c1=O)OC(C(C)C)C4)CO2 (centres undefined),-,0,0,0
SMILES,PD-1 reverse act,MITF inh,Hedgehog inh,NOMO-1 viab
Fc1ccc(C(OCCN2CCN(C/C=C/c3ccccc3)CC2)c2ccc(F)cc2)cc1,-,100,84,120
CC(=O)O[C@H]1C[C@H](O[C@H]2[C@@H](O)C[C@H](O[C@H]3[C@@H](O)C[C@H](O[C@H]4CC[C@@]5(C)C(CCC6C5C[C@@H](O)[C@]5(C)[C@@H](C7=CC(=O)OC7)CC[C@]65O)C4)O[C@@H]3C)O[C@@H]2C)O[C@H](C)[C@H]1O[C@@H]1O[C@H](CO)[C@@H](O)[C@H](O)[C@H]1O (some centres undefined),-,0,0,107
CCOCN(C(=O)CCl)c1c(C)cccc1CC,-,99,80,109
CCc1nc2ccccc2c(=O)n1-c1ccccc1Cl,0,0,0,104
CCc1cccc(CC)c1N(COC)C(=O)CCl,-,0,0,0
COC(=O)[C@H]1O[C@@H]2C[C@H]3OC(n4cnc5c(N)ncnc54)[C@H](OC)[C@H]3O[C@@]2(O)[C@@H](O)[C@@H]1O (some centres undefined),0,0,0,0
C=C1C(=O)O[C@@H]2/C=C(/C)CC/C=C(/C)C[C@@H](OC(=O)/C(=C/CO)CO)C12 (some centres undefined),0,0,0,119
CC(C)(C)c1cc(C=C(C#N)C#N)cc(C(C)(C)C)c1O,0,88,104,97
FC(F)(F)c1ccc2c(c1)N(CCCN1CCN(CCCl)CC1)c1ccccc1S2,0,0,66,99
C[C@@H]1O[C@@H](O[C@H]2[C@H](O)[C@@H](O)[C@H](O[C@@H]3C=C4CC[C@@H]5C(CC[C@]6(C)[C@@H](c7ccc(=O)oc7)CC[C@]56O)[C@@]4(C)CC3)O[C@@H]2CO)[C@H](O)[C@H](O)[C@H]1O (some centres undefined),0,0,0,124
CC1(C)C(C(=O)Nc2ccccc2C(F)(F)F)C1(C)C,0,0,0,0
CO[C@@H]1[C@H](O)[C@@H](O[C@@H]2C[C@H]3CC[C@@H]4C(CC[C@]5(C)[C@@H](C6=CC(=O)OC6)CC[C@]45O)[C@@]3(C)[C@H](O)C2)O[C@H](C)[C@@H]1O[C@@H]1O[C@H](CO)[C@@H](O)[C@H](O)[C@H]1O (some centres undefined),0,0,0,120
N#CC(C#N)=Cc1ccc(O)c(O)c1,0,0,?,0
CC1(C)CCC[C@]2(C)c3cc(O)c(O)cc3C(=O)CC12 (some centres undefined),-,-,0,-
CC[C@@]12CCCN3CC[C@]4(c5cccc(OC)c5N(C(C)=O)[C@@H]4CC1)[C@H]32,0,0,0,0
CC1=CC(=O)c2c(O)cccc2C1=O,-,97,97,105
